This is a sample that favours compounds with a hit; in the whole collection about 0.77% have one here.
RE007 growth inh: less growth of the S. pombe RE007 Vpr strain | S. pombe RE007 Vpr strain, BacTiter-Glo ATP luminescence, 24 h | AID 651644 | hit rate 0.21% among 360,000 | Potency, µM (doses to about 92.2 µM), without a hit: at the highest dose activity change, negative = less growth, actives largely listed as inhibitors; active = well fitted falling curve with a large enough effect; inconclusive = small, poorly fitted or top-dose-only effect; inactive = no such curve, though single readings can be large or run the other way; also: % is scaled to controls: 0 for no effect and ±100 for the full control effect; nearly all actives have a fitted effect of over 50% in size
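Fission yeast RE007 carrying one integrated HIV-1 vpr copy, seeded at OD 0.01 in PMG+AL medium with 23 nL pinned compound. Grown 24 h at 30 degrees; viability read by BacTiter-Glo luminescence after 5 min.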
LmPK inh: blocks Leishmania mexicana pyruvate kinase activity | purified LmPK, Kinase-Glo ATP luminescence, 1 h | hit rate 0.37% among 290,000 | Q27686 | AID 1721 | Potency, µM (titrated, usually from 57.5 µM), for the others: at the top dose activity change, negative = inhibition, actives largely listed as inhibitors; also: % is scaled to controls: 0 for no effect and ±100 for the full control effect
Target sequence (Q27686 whole entry, looked up): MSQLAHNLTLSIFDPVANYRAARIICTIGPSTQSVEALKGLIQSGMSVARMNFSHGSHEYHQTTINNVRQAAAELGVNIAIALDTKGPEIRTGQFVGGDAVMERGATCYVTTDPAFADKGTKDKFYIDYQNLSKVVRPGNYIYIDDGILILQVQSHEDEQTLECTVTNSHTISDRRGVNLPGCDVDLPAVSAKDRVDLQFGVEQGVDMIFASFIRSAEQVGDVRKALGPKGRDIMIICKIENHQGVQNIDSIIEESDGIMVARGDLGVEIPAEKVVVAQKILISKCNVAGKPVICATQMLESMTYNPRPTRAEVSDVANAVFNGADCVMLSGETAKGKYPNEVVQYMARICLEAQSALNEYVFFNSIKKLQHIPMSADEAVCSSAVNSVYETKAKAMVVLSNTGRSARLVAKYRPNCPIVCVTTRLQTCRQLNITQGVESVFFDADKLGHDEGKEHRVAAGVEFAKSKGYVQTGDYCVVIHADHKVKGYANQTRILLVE
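qHTS format; LmPK 0.1 nM; substrates PEP 0.5 mM and ADP 0.1 mM. One-hour room-temperature incubation, then coupled luciferase luminescence; 0.5 nM enzyme wells mark activation.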
NS1 inh: blocks influenza NS1 protein function; Potency, µM (highest dose often 46.1 µM), for inactives: at the top dose activity, positive = more growth; hit rate 0.4% among 270,000; calls by dose curve; also: actives are rising curves; nearly all actives have a fitted effect of over 50% in size
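In this qHTS, NS1 from influenza A is expressed in budding yeast, where it slows growth. Cells are switched from glucose to 2% galactose medium (pH 6.0, -URA), treated with compound, and growth recovery is read at OD600.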
TbPYK inhibitor: blocks Trypanosoma brucei pyruvate kinase. Q57TT1. TbPYK enzyme, Kinase-Glo Plus ATP luminescence, 45 min. Potency, µM (titrated, usually from 76.8 µM), inactives show top-dose activity, negative = inhibition, usual class: inhibitors. hit rate 0.12% among 410,000. AID 624173; also: % is scaled to controls: 0 for no effect and ±100 for the full control effect; nearly all actives have a fitted effect of over 50% in size
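TbPYK + substrate in 50 mM TEA pH 7.2, 100 mM KCl, 10 mM MgCl2, 0.05% BSA, 0.01% Tween-20; cpd pinned; ADP 130 uM final; 45 min RT; Kinase-Glo Plus 10 min; luminescence endpoint.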
* = called active by the depositor; ? = inconclusive; / = no result given; [ ] = dose if it differs, or a comment. Unless noted, calls follow the shape of the dose curve; as a rule, active = well fitted curve in the direction sought with a large enough effect; inconclusive = small, poorly fitted or top-dose-only effect, or another doubt; inactive = no such curve, though single readings can be large; an effect the other way counts as inactive or inconclusive. Potency is read from the fitted curve at half-maximal effect.

SMILES | RE007 growth inh | LmPK inh | NS1 inh | TbPYK inhibitor
O=C(/C=C/Nc1ccc(F)cc1)c1ccco1 | ? | 13µM* | -6% | -17%
O=C(CCNc1ccccc1)c1cccc([N+](=O)[O-])c1 | 11µM* | 0% | -63% | 3%
CCCCn1c(-c2csc(CCC)c2)n[nH]c1=S | 6% | 22µM* | -81% | ?
CCCCS(=O)(=O)N1C2=NC(C(=O)OC)=C(C(=O)OC)[C@@H]3Nc4ccccc4[C@]23C[C@H]1C(=O)OC | / | 0%[11.5 µM] | / | /
Cc1ccc2[nH]c(=O)c(CN(Cc3ccccc3)C(=S)NCCCN(C)C)cc2c1 | 2% | 16µM* | -35% | -6%
Cc1ccc(C)c(-n2c(-c3csc(C)c3)n[nH]c2=S)c1 | -5% | 7.9µM* | -3% | ?
CC(C)OC(=O)OCOP(=O)(CO[C@H](C)Cn1cnc2c(N)ncnc21)OCOC(=O)OC(C)C | / | / | / | 14%
N/C(=N\OC(=O)c1ccc(Cl)cc1)c1ccccn1 | ? | 5µM* | -161% | ?
Cc1c(Cn2ccnc2)c2ccccc2n1CCC(=O)O | / | / | / | 0%
CN(C(=O)Cn1cc(S(=O)(=O)Cc2ccccc2Cl)c2ccccc21)c1ccccc1 | / | / | / | -14%[15.4 µM]
N#C/C(C(N)=O)=c1/ccc2c(c1)N1C3=C(CCCC3)CC3CCCCC31N=2 (stereo not drawn) | -22% | 7.9µM* | -96% | ?
O=C1C(=Cc2cccs2)C(=O)c2ccccc21 | / | 14µM* | -23% | -19%
CS(=O)(=O)NNC(=O)Cn1nnc(-c2ccc(OCc3ccccc3Cl)cc2)n1 | -5% | / | / | 3%
O=C(CCNc1ccc(Br)cc1)c1cccc([N+](=O)[O-])c1 | ? | 0% | 0% | -18%
CN(C)c1ccc(CNC(=O)C2CCN(Cc3cc4ccccc4n3Cc3ccccc3)CC2)cc1 | / | / | / | 5%
CC1CCN(S(=O)(=O)c2ccc3c(c2)CCC(=O)N3CC(=O)Nc2cccc(C#N)c2)CC1 | / | / | / | 2%
Cn1cccc1/C=N/n1c(-c2ccccc2)n[nH]c1=S | 18% | 7.9µM* | 6% | ?
O=C(N=Nc1c(O)[nH]c2ccccc12)c1cccs1 | -12% | 16µM* | / | 0%
COc1cc(OC)c(N(C)C(=O)Nc2cn(CC(C)C)c(=O)c3ccccc23)cc1Cl | / | / | / | -3%
O=C(/C=C/c1cccc(Cl)c1)c1ccc([N+](=O)[O-])o1 | 11µM* | / | / | -12%
Cc1ccc(CCN2CC(C(=O)NC3CCCCC3)CC2=O)cc1 (stereo not drawn) | 5% | 0% | -4% | 6%
C[C@H]1[C@H](O)[C@@H](C)C=CC=CC=CC=CC=CC=CC=C[C@H](O[C@@H]2O[C@@H](C)[C@H](O)[C@@H](N)[C@@H]2O)C[C@@H]2O[C@](O)(C[C@@H](O)C[C@@H](O)[C@@H](O)CC[C@@H](O)C[C@@H](O)CC(=O)O[C@H]1C)C[C@H](O)[C@H]2C(=O)O | / | / | 26% | /
Cc1cccc(C)c1NC(=O)COC(=O)c1c2c(nc3ccccc13)/C(=C\c1ccc3c(c1)OCO3)CCC2 | 5% | 0% | 0% | 2%
COc1ccc2nc(NC(=O)Nc3ccccc3OC)sc2c1 | -5% | 1% | 6% | -2%
N/C(=N\OC(=O)c1ccc([N+](=O)[O-])cc1Cl)c1ccccn1 | -1% | 18µM* | -19% | ?
SMILES | RE007 growth inh | LmPK inh | NS1 inh | TbPYK inhibitor
C/C(=N\OC(=O)Nc1ccc(Cl)cc1)c1ccc(F)c(F)c1 | 5% | -1% | -76% | 2%
CCCn1c(N)c(C(=O)CSc2nc3ncc(Cl)cc3[nH]2)c(=O)[nH]c1=O | 2% | / | / | -6%
CC(C)=CCC/C(C)=C\CC/C(C)=C\CC/C(C)=C\CC1=C(C)C(=O)c2ccccc2C1=O | / | / | / | 0%
COc1ccc(CCNC(=O)c2cc(-c3ccc(Cl)cc3)on2)cc1OC | / | / | / | 0%
Cc1ccc(NC(=O)Cn2cc(C(=O)c3ccco3)c3ccccc32)cc1 | / | / | / | 2%
CCN(c1ccc(OC)cc1)S(=O)(=O)c1csc(C(=O)N2CCCC2)c1 | 0% | 0% | -9% | 5%
CN(C)c1ccc(/C=C(\C#N)c2ccccn2)cc1 | ? | 10µM* | 2% | ?
CCOCCCNC(=O)/C(C#N)=C/c1ccc([N+](=O)[O-])o1 | 45µM* | 6% | / | 0%
Cc1ccsc1C(=O)Nc1ccc(C(=O)O)cc1 | ? | 14µM* | -2% | -32%
O=C(N/N=C/c1cccc(O)c1)c1ccc(COc2cccc3cccnc23)cc1 | 12% | -3% | / | 7%
O=C(NN=C1CCCC1)c1n[nH]c2c1CCCC2 | -14% | 28µM* | 5% | -11%
